# Test results from PubChem BioAssay AID1159580 (chemical genetic matrix, 2015).
# In all, about 5,500 compounds went through this assay and about 2,000 (36%) were called active. Roughly 18% stayed inconclusive and do not appear here. This is one part of the list. Values without a mark were called inactive. Cut-off read from the data, not from the text of the source: active = normalized growth mostly below about 0.91 (no sharp cut-off); inconclusive = no clear call, values can overlap the other calls; inactive = mostly above about 0.92.
# Assay: chemical genetic growth profiling, strain panel (AID 1159580);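 note: tested at 20 µM; growth read once vehicle control cultures reached saturation at 30 °C; 1 = growth at the plate median or of vehicle wells; lower values mean less growth of the strain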
# Details: S. cerevisiae deletion strains, growth OD
smiles,measurement,setting,value
COC(=O)Nc1nc2ccc(C(=O)c3cccs3)cc2[nH]1,normalized growth,"locus YAL013W, strain DEP1, hits give low values",1.03
same,normalized growth,"locus YAL040C, strain CLN3, hits give low values",0.635 (active)
same,normalized growth,"locus YCL061C, strain MRC1 (second series), hits give low values",1.01
same,normalized growth,"locus YDR150W, strain NUM1, hits give low values",0.994
same,normalized growth,"locus YDR363W, strain ESC2, hits give low values",1.03
same,normalized growth,"locus YER002W, strain NOP16, hits give low values",1.01
same,normalized growth,"locus YGR229C, strain SMI1, hits give low values",1.03
same,normalized growth,"locus YJR075W, strain HOC1, hits give low values",1.04
same,normalized growth,"locus YMR307W, strain GAS1, hits give low values",1.01
same,normalized growth,"locus YNL128W, strain TEP1, hits give low values",0.73 (active)
same,normalized growth,"locus YNL153C, strain GIM3, hits give low values",0.124 (active)
same,normalized growth,"locus YNL175C, strain NOP13, hits give low values",0.715 (active)
same,normalized growth,"locus YNL197C, strain WHI3, hits give low values",0.429 (active)
same,normalized growth,"locus YNL224C, strain SQS1, hits give low values",0.605 (active)
same,normalized growth,"locus YOR083W, strain WHI5 (second series), hits give low values",0.442 (active)
